NPC1 promoter act – activates the NPC1 promoter | AID 485313 | Potency, µM (doses to about 9.22 µM), for the others: at the highest dose activation, actives largely listed as activators | Huh7 NPC1 promoter luciferase reporter, 24 h | 320,000 tested, 2.4% active; note: % of control where 0% means no effect; nearly all actives have a fitted effect of over 60% in size
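Luminescence from an NPC1 promoter-driven luciferase reporter in stably transfected Huh7 cells was measured after 24 h compound treatment at 37 °C, followed by 10 min ambient incubation with luciferase detection reagent.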
Luc counter – Kinase-Glo luciferase inhibition (counter-screen); Potency, µM (titrated, usually from 38.3 µM), inactives show at the highest dose activity change, negative = inhibition, usual class: inhibitors; AID 1379; 200,000 tested, 0.28% active; Q27757; Kinase-Glo luciferase, ATP luminescence, 8 min; note: % is set by controls: 0 for no effect and ±100 for the full control effect; nearly all actives have a fitted effect of over 60% in size
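Inhibition of Kinase-Glo luciferase light generation was assessed at 10 uM ATP in pH 7.2 imidazole buffer, with luminescence measured after eight minutes at ambient temperature.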
FLuc modulator – counter-screen for miR-21 project: firefly luciferase inhibitors or activators; 360,000 tested, 6.9% active; purified FLuc, Km substrates, luminescence inhibition; P08659; Potency, µM (highest dose often 57.5 µM), inactives show at the highest dose activity change, negative = inhibition, actives largely listed as inhibitors; AID 588342;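 note: plate controls were vehicle for no effect and reference inhibitor for full effect; nearly all actives have a fitted effect of over 55% in size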
Target sequence (P08659 whole entry, looked up): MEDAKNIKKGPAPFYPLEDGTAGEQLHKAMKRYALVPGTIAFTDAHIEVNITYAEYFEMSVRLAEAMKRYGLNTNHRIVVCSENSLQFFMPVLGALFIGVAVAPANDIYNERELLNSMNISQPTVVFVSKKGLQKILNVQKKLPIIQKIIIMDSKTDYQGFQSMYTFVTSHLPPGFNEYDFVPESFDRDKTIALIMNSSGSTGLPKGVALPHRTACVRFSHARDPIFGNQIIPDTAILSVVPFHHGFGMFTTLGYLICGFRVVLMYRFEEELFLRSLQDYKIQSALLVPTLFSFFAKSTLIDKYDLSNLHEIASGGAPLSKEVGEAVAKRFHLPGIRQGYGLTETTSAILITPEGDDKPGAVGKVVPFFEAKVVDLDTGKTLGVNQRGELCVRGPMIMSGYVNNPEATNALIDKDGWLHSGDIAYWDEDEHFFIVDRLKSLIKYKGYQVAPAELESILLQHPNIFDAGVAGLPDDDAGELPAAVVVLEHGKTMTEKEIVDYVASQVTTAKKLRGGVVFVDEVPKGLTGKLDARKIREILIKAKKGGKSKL
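Purified P. pyralis luciferase (10nM final) with 10uM D-luciferin and 10uM ATP (Km levels) in 50mM Tris acetate pH 7.5, 10mM Mg acetate, 0.01% Tween-20, 0.05% BSA; qHTS 6-point titration, ~60 µM downward; luminescence read.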
Rab9 prom act – activates the Rab9 promoter; Huh7 Rab9 promoter-luciferase reporter, luminescence, 24 h; Potency, µM (titrated, usually from 9.22 µM), for the others: at the top dose activation, negative = inhibition, most hits filed as activators; 320,000 tested, 2.8% active; note: % of control where 0% means no effect; nearly all actives have a fitted effect of over 60% in size
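Rab9 promoter-driven luciferase in stably transfected Huh7 cells; 1500 cells/well rested 2 h, exposed to compound in DMSO for 24 h at 37 °C, 5% CO2. Luminescence read 10 min after adding luciferase reagent at ambient temperature.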
SMN2 splice up – SMN2 splice variant enhancement. HEK293 SMN2-luciferase splicing reporter, luminescence, 30-36 h. Potency, µM (highest dose often 46.1 µM), for the others: top-dose activity change, positive = activation, actives largely listed as activators. 210,000 tested, 2.8% active; note: % of control where 0% means no effect; nearly all actives have a fitted effect of over 55% in size
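qHTS luciferase splicing reporter: luminescence rises when SMN2 exon 7 is included in transfected HEK293 cells. Compound exposure lasted 30-36 h at 37C, with 4.5 mM final sodium butyrate as control, followed by a ONE-Glo read.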
ELG1 genotox – inducers of genotoxicity in HEK293T ELG1-luciferase cells; 330,000 tested, 1.3% active; HEK293T ELG1-luciferase reporter, luminescence, 16 h; AID 504466; Potency, µM (doses to about 46 µM), without a hit: at the highest dose activity change, positive = activation, most hits filed as activators; note: % of control where 0% means no effect; nearly all actives have a fitted effect of over 60% in size
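Genotoxicity was scored as increased ELG1-luciferase reporter signal, measured by ONE-Glo luminescence (30 min, room temperature). Compound or vehicle exposure of the HEK293T reporter cells lasted 16 hr at 37°C.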
An asterisk follows results filed as active; ? = inconclusive; / = no result shown; [ ] = remark or other dose. Sampled rows, rich in hits. Any-hit rate of the full collection: about 7.3%. Calls come from the whole dose curve; as a rule, active = well fitted curve in the direction sought with a large enough effect; inconclusive = small, poorly fitted or top-dose-only effect, or another doubt; inactive = no such curve, though single readings can be large; an effect the other way counts as inactive or inconclusive. Potency is the fitted concentration of half-maximal effect.

SMILES | NPC1 promoter act | Luc counter | FLuc modulator | Rab9 prom act | SMN2 splice up | ELG1 genotox
COc1ccccc1CNS(=O)(=O)c1cnc(N)nc1 | / | / | -3% | / | / | /
CC1=CC(=C2C(=O)c3ccccc3C2=O)C=C(C)N1C | 2.5µM* | -7% | 12µM* | 2.5µM* | 7% | ?
Cc1c(-c2ccc(OCc3ccccc3)cc2)nc2ccccc2c1C(=O)O | 16% | / | 21µM* | 3% | / | -2%
CN(C)c1ccc(-c2nccc(NCCN3CCOCC3)n2)cc1 | / | -5% | / | / | -20% | /
O=C(NN=C1CCN(Cc2ccccc2)CC1)c1ccccc1O | -2% | / | 24µM* | 3% | / | 4%
CC(=O)Nc1ccc2c(c1)C(=O)c1ccccc1C2=O | 1.6µM* | -6% | 4.8µM* | 0.71µM* | 13µM* | ?
CCOC(=O)c1c(-c2ccccc2)oc2ccc(NS(=O)(=O)c3cc(C)c(C)cc3C)cc12 | / | / | -2% | / | -6% | /
Cc1nc2c(C)cccc2cc1C(=O)N/N=C/c1ccc(N(C)C)cc1 | 0% | -5% | ? | 2% | ? | 0%
Cc1ccc(N2CC(C(=O)Nc3ccc(Br)cc3)CC2=O)cc1 (stereo unspecified) | / | / | -3% | / | / | /
COc1cc(OC)c(N(C)C(=O)Cn2ncc3c([nH]c4ccccc43)c2=O)cc1Cl | / | / | 1% | / | / | /
COc1cc(/C=C(\C#N)c2nc3ccc(C)cc3[nH]2)c([N+](=O)[O-])cc1OC | -1% | -4% | -5% | -1% | -25% | -1%
Cc1nc(COc2ccccc2Cl)sc1-c1ccnc(N)n1 | 2% | / | 11µM* | 16% | / | 3%
COc1ccc(/C=C2\SC(N3CCCCC3)=NC2=O)cc1OC | 1% | / | 11µM* | -5% | / | ?
CCC(C)NC(=O)CNC(=O)c1nn(-c2ccc(OC)cc2)c(=O)c2ccccc12 (stereo unspecified) | -3% | / | -11% | -1% | / | -3%
CC(=O)Nc1ccc(-c2cc(C(=O)O)c3ccc(C)cc3n2)cc1 | 18% | / | 17µM* | 4% | / | 9%
O=C(COC(=O)c1ccco1)c1ccc(F)cc1 | 0% | / | 2.7µM* | 1% | / | ?
c1ccc(Cn2ccc(-c3cnc(-c4ccccc4)s3)n2)cc1 | 1.4µM* | -1% | 1.9µM* | 1.1µM* | / | ?
CCc1ccc(OCC(=O)N/N=C\c2ccco2)c([N+](=O)[O-])c1 | 11% | -1% | 11µM* | 6% | 3% | 11%
COc1ccc(Nc2nc(-c3sc(NC(C)=O)nc3C)cs2)cc1 | -6% | -1% | ? | 0% | -8% | -6%
CCNC(=S)Nc1ccc(OCc2nc3ccccc3s2)cc1 | 3.5µM* | / | 12µM* | 4µM* | / | ?
COc1ccc(-c2nsc(NC(=O)c3cccc(OC)c3)n2)cc1 | / | / | 11µM* | / | -36% | /
O=C1c2cccc3cccc(c23)C(=O)N1/N=C/c1ccc(O)cc1O | -2% | 2% | 2% | 3% | 9% | 3%
C/C(=N/Nc1nc(C)c(C)s1)c1cccc([N+](=O)[O-])c1 | ? | / | 12µM* | ? | / | ?
Cc1cc2nccc(-c3ccccn3)n2n1 | -3% | -3% | -3% | -1% | 0% | 2%
Cc1ccc(NC(=O)Cc2c(O)c3ccccc3[nH]c2=O)c(C)c1 | 1% | / | 17µM* | 0% | / | -1%
SMILES | NPC1 promoter act | Luc counter | FLuc modulator | Rab9 prom act | SMN2 splice up | ELG1 genotox
NS(=O)(=O)c1ccc(NC(=O)Nc2cccc3ccccc23)cc1 | 0% | -4%[7.66 µM] | -10% | -8% | -7%[9.22 µM] | 3%
O=C(NNc1ncnc2c1cnn2-c1ccc(F)cc1)c1ccco1 | 3% | / | -16% | 11% | / | 10%
CCc1ccc(NC(=O)CSc2nc3ccsc3c(=O)n2C(C)CC)cc1 (stereo unspecified) | / | / | -2% | / | / | /
O=C(/C=C/N1CCOCC1)c1coc2ccccc12 | 1.6µM* | -8% | 9.5µM* | 1.4µM* | / | ?
COC(=O)c1cccn(CC(=O)c2ccc(Cl)cc2Cl)c1=O | 0% | 0% | 15µM* | -6% | 7% | 5%
O=C(COc1ccccc1F)N/N=C1\CCCc2ccccc21 | ? | / | 15µM* | ? | / | ?
Cc1ccccc1-c1noc(-c2ccc(N3CCCC3)c([N+](=O)[O-])c2)n1 | / | / | 13µM* | / | / | /
COc1ccc(/C=N/NC(=O)c2nn(-c3ccccc3)c(=O)c3c(N)scc23)cc1 | -3% | -1% | 9.5µM* | 4% | 5% | 0%
O=C(Nc1ccc2oc(-c3cccnc3)nc2c1)c1ccc(-c2cccc(OC(F)(F)F)c2)o1 | / | / | -3% | / | -17% | /
Cn1cccc1/C=C1\CCc2ccccc2C1=O | 0.35µM* | 10µM* | 1.5µM* | 0.13µM* | 1µM* | ?
CCC(Sc1nncn2c1cc1occc12)C(=O)Nc1ccc(C)c(Cl)c1 (stereo unspecified) | / | / | -3% | / | / | /
O=C(COC(=O)c1ccccc1Br)NCCc1ccc(F)cc1 | -3% | -1% | -13% | 2% | 2% | 1%
Cc1ccc(C(=O)NC2CCSC2=O)cc1 (stereo unspecified) | 0% | -5% | 4% | -8% | -15% | 6%
O=C(O)c1ccccc1C(=O)c1ccc(Cl)cc1 | 4% | / | -2% | -5% | / | -3%
O=C1N=C(N2CCCCC2)S/C1=C\c1ccc(Br)cc1 | 19% | / | ? | 25% | / | 2%
C/C(=N\Nc1nccnc1Cl)c1ccc([N+](=O)[O-])cc1 | 1% | 0% | 3% | -4% | -26% | 0%
Cc1nn2c(NCCCN(C)C)c3c(nc2c1-c1ccccc1)CCC3 | -1% | 1% | 3% | -3% | -10% | 10%
Cn1c(=O)c2c(nc(SCC(=O)NCc3ccc4c(c3)OCO4)n2Cc2ccccc2)n(C)c1=O | -1% | -1% | -2% | -8% | -1% | -3%
Nc1n[nH]c(=S)n1/N=C1/C(=O)Nc2ccccc21 | 0% | -1% | 15µM* | -2% | 6% | 0%
O=C1Nc2ccccc2/C1=N\N=C\c1ccc(O)c(O)c1 | -5% | / | 24µM* | -15% | / | ?
CCOc1ccccc1NC(=O)CSC1=Nc2ccccc2C2=NC(CC(=O)NCc3ccc4c(c3)OCO4)C(=O)N12 (stereo unspecified) | / | / | -2% | / | 6% | /
Cc1cc(SCc2ccc(Cl)cc2Cl)nc(=O)[nH]1 | -12% | / | 5% | -7% | / | 0%
CCOc1ccccc1N(CC)C(=O)c1cc2c(=O)n(CC)c3ccccc3c2s1 | / | / | -11% | / | -49% | /
O=C(CCc1ccccc1)Nc1cc2c(cc1Cl)OCCO2 | 3.5µM* | -5% | 11µM* | 3.2µM* | 13µM* | ?

Screens from PubChem.
